# HepG2 tox: kills HepG2 cells in TGF-b inhibitor counter-screen | HepG2 CAGA-GFP viability, ATP luminescence, 18 h | Potency, µM (doses to about 46.1 µM), without a hit: at the highest dose activity change, negative = cytotoxicity, most hits filed as cytotoxic | actives 0.76% (n = 410,000); further: potency means the concentration at half of the fitted maximal effect
#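 HepG2 CAGA-GFP cells (1000/well, DMEM with 1% FBS) received compound, then TGF-beta at 500 pg/mL final, and were incubated 18 hours at 37 degrees C. Viability was read by CellTiter-Glo luminescence. Media-only wells were set as complete cell-killing and DMSO as no toxicity.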
# DT40 TDP1 CPT: growth inhibition of DT40 Tdp1-/-;hTDP1 cells with camptothecin (screen for TDP1 inhibitors); chicken DT40 Tdp1-/-;hTDP1 cells + 20 nM CPT, ATP luminescence, 48 h; Potency, µM (top dose mostly 46.2 µM), for the others: at the top dose activity change, negative = growth inhibition, most hits filed as inhibitors; actives 12% (n = 420,000); AID 686979; further: potency means the concentration at half of the fitted maximal effect; on the % scale 0 is the no-effect control and ±100 the full control effect; nearly all actives have a fitted effect of over 55% in size
#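 Cell growth measured by CellTiter-Glo luminescence after a minimum 48 h, 37 C compound exposure with 20 nM CPT in Tdp1-knockout DT40 cells stably expressing hTDP1, seeded 400/well; qHTS titration format.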
# TDP1 cell noCPT: qHTS for Inhibitors of human tyrosyl-DNA phosphodiesterase 1 (TDP1): qHTS in cells in absence of CPT. DT40 Tdp1-/- hTDP1 cells, no CPT, ATP luminescence, 48 h. Potency, µM (titrated, usually from 46.2 µM), for inactives: at the highest dose activity change, negative = growth inhibition, usual class: inhibitors. actives 15% (n = 420,000); further: potency means the concentration at half of the fitted maximal effect; on the % scale 0 is the no-effect control and ±100 the full control effect; nearly all actives have a fitted effect of over 55% in size
#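 DT40 Tdp1-/-;hTDP1 cells, no CPT (DMSO vehicle only), 400 cells/well; compounds pin-transferred; ≥48 hr, 37 °C; CellTiter-Glo 30 min RT dark, luminescence read.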
# TDP1 block: TDP1 (human) enzyme inhibition; recombinant TDP1, AlphaScreen DNA substrate cleavage; Q9NUW8; Potency, µM (titrated, usually from 130 µM), for the others: top-dose activity change, negative = inhibition, actives largely listed as inhibitors; actives 0.28% (n = 350,000); further: potency means the concentration at half of the fitted maximal effect; on the % scale 0 is the no-effect control and ±100 the full control effect; nearly all actives have a fitted effect of over 40% in size
# Target sequence (Q9NUW8 whole entry, looked up): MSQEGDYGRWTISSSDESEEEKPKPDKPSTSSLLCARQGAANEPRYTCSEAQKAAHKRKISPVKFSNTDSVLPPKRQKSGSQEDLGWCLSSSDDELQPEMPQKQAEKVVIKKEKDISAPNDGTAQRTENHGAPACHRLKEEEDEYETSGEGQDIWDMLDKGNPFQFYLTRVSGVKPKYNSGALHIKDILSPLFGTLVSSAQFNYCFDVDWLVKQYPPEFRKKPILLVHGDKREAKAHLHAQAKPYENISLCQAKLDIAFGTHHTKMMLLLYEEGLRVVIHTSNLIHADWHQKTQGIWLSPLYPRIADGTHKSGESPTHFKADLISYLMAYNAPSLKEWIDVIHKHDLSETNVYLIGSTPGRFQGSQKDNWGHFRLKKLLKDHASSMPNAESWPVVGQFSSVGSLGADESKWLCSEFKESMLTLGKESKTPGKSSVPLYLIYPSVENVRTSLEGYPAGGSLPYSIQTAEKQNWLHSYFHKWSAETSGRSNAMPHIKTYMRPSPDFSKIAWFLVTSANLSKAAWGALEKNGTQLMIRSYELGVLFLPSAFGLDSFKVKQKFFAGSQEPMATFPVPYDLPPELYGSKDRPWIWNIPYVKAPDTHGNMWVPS
#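 Compounds were preincubated with Tdp1 (1 nM final) for 15 min at room temperature before substrate (15 nM final) started a 5 min reaction; beads (10 ug/ml final) were then added for 10 min before AlphaScreen detection.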
# TGFb inhibitor: inhibitors of TGF-b signaling; AID 588855; actives 1.2% (n = 410,000); Potency, µM (highest dose often 46.1 µM), for inactives: at the top dose activity, negative = inhibition, actives largely listed as inhibitors; HepG2 CAGA-GFP TGF-b/SMAD3 reporter, GFP fluorescence, 18 h; TGF-beta stimulated, 500 pg/mL final; further: potency means the concentration at half of the fitted maximal effect; on the % scale 0 is the no-effect control and ±100 the full control effect; nearly all actives have a fitted effect of over 65% in size
#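 Smad-responsive CAGA-GFP expression was quantified in HEPG2 cells exposed to compounds and 500 pg/mL final TGF-beta for 18 h at 37 degrees C; unstimulated wells defined full inhibition.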
# IL-1B inflam inh: inflammasome signaling inhibition, IL-1 beta readout; THP-1 LPS/ATP IL-1B secretion, AlphaLISA, 16 h; active compounds read low; activity change, % at 57.5 µM; actives 4.7% (n = 360,000); in the data active means activity change below about -50%; inconclusive means mostly about -30% to -49%; further: on the % scale 0 is the no-effect control and ±100 the full control effect
#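 THP-1 cells pretreated 1 hr with compounds (up to 57.5 uM final), then stimulated with LPS (250 ng/mL final) plus ATP (1.25 mM final); secreted IL-1B measured by AlphaLISA after 16 hr, decreased signal indicating inhibition.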
# * marks the source's active call; other numbers are inactive results; ? = inconclusive; nt = not tested or not shown; ! = not active in a repeat; [ ] = remark or other dose. This is a sample that favours compounds with a hit; in the whole collection about 18% have one here. Unless noted, the call rests on the fitted dose curve; in most records, active means well fitted curve in the direction sought with a large enough effect; inconclusive means small, poorly fitted or top-dose-only effect, or another doubt; inactive means no such curve, though single readings can be large; an effect the other way counts as inactive or inconclusive.
SMILES,HepG2 tox,DT40 TDP1 CPT,TDP1 cell noCPT,TDP1 block,TGFb inhibitor,IL-1B inflam inh
COc1ccc(Cl)cc1S(=O)(=O)Nc1ccc2c(c1)n(C)c(=O)n2C,20µM*!,15µM*,?,8%,-19%,25
C=CCNc1nnc(SC2CC(=O)N(c3ccc(OCCC)cc3)C2=O)s1 (stereo not given),-67%,1.8µM*,4.1µM*,4%,?,9
COc1ccc(CN2C[C@@H](CO)O[C@@H](n3cnc4c(N5CCCC5)ncnc43)C2)cc1,-30%,?,?,nt,11%,6
COCCCNc1nc(SCc2ccccc2)nc2sc3c(c12)CCC3,-3%,?,21µM*,1%,-9%,7
CC(Oc1ccc(Br)cc1Cl)C(=O)Nc1ccncc1 (stereo not given),-42%,8.2µM*,5.2µM*,nt,?,?
Cc1cc(-n2c(C)nc3ccccc3c2=O)ccc1NC(=O)C(F)(F)F,-13%,?,?,5%,?,nt
Cc1ccc(C)c(NC(=O)Cn2nnc(C(=O)NCc3ccco3)c2N)c1,-8%,1.3µM*,1.2µM*,-3%,13%,13
O=C(Nc1cccc(Cl)c1)c1ccc2sc([C@H]3C[C@H](O)[C@@H](CO)O3)nc2c1,-28%,26µM*,23µM*,nt,-1%,2
O=C(CNCC1CCCO1)NCc1ccco1 (stereo not given),-4%,17%,-22%,-8%,-2%,-5
CC1=C(C(=O)OCc2ccccc2)C(c2ccc(N(C)C)cc2)NC(=O)N1 (stereo not given),-15%,-23%,-23%,5%,3%,-60*
O=C1N(Cc2cccc(Cl)c2)C[C@@H]2C[C@@H](c3ccc4nonc4c3)N3CCC[C@@]123,-43%,?,18µM*,-3%,-28%,-29
O=C(NCc1ccc(Cl)cc1)NCc1noc2ccccc12,-3%,?,?,-3%,-40%,nt
CC(O)[C@H]1CNCCN1CCc1cccc2ccccc12 (stereo not given in full),-18%,-27%,?,nt,16%,3
Cn1nc(-c2ccc(OCC(=O)Nc3ccccc3)cc2)c2ccccc2c1=O,-16%,23µM*,26µM*,6%,-21%,-13
COc1ccc(C(=O)Oc2ccc3c(c2)OCO3)cc1OC,2%,-15%,-25%,-6%,-3%,21
COC(=O)C/C=C/N(Cc1ccccc1OC)S(=O)(=O)CCl,1%,8%,-4%,nt,?,12
O=C(Nc1ccc(Oc2ccc(NC(=O)Nc3ccccc3Cl)cc2)cc1)Nc1ccccc1Cl,9%,18µM*,21µM*,9%,0%,-8
COc1cccc(C(=O)Cn2c(=N)n(C)c3ccccc32)c1,-18%,13µM*,21µM*,-8%,-1%,-10
c1ccc(SCCN2CCN(c3ccccc3)CC2)cc1,-22%,-16%,-14%,nt,-7%,-1
COc1ccc(-c2nc3scc(CCNC(=O)c4cc(OC)cc(OC)c4)n3n2)cc1,3%,?,21µM*,1%,-9%,nt
Cc1ccc(C(=O)Nc2cccc(C(=O)N/N=C/c3ccc(O)cc3)c2)cc1,-1%,-7%,-27%,0%,5%,-7
CC(=O)NS(=O)(=O)c1ccc(NC(=O)c2ccc(Br)o2)cc1,9%,5%,-7%,5%,-7%,-9
CCCN1CCC(=O)N([C@H](CO)Cc2ccccc2)CC1,-8%,1%,-11%,nt,?,-21
CCOC(=O)C1=NNC(C(=O)c2ccc(C)cc2)C1c1ccc(C)cc1 (stereo not given),-14%,?,16µM*,6%,0%,-6
COc1ccc2ccccc2c1/C=N/NC(=O)c1ccc([N+](=O)[O-])cc1,-8%,0%,-20%,nt,0%,-8
SMILES,HepG2 tox,DT40 TDP1 CPT,TDP1 cell noCPT,TDP1 block,TGFb inhibitor,IL-1B inflam inh
NC(c1csc(Nc2nncc3ccccc23)n1)C1CCCCC1 (stereo not given),-97%,5.8µM*,5.8µM*,nt,?,-78*
CCOC(=O)c1sc(=S)n(-c2ccccc2)c1SC,-22%,-18%,-23%,7%,?,-11
COc1ccc(NC(=O)CN(c2ccc(C)cc2)S(=O)(=O)c2cccc3nonc23)cc1OC,-25%,-19%,16µM*,7%,0%,nt
O=C(NNC1=C(C(=O)C(F)(F)F)CCC1)c1ccccc1O,-78%,16µM*,21µM*,8%,?,82
Cc1ccc2oc(-c3cc(NC(=O)/C=C/c4ccco4)ccc3Cl)nc2c1,-11%,?,21µM*,0%[12.3 µM],2%,nt
CN1/C(=C/C(=O)COC(=O)CN2C(=O)C3CC=CCC3C2=O)C(C)(C)c2ccccc21 (stereo not given),-22%,?,16µM*,nt,-7%,-11
C[C@H](CO)N1C[C@H](C)[C@@H](CN(C)Cc2ccccn2)Oc2ncc(-c3ccccc3)cc2C1=O,-5%,4%,-11%,nt,-1%,-13
OCCN1CCN(CCCN2c3ccccc3CCc3ccccc32)CC1,-19%,?,?,nt,-1%,-26
Cc1ccccc1CCNC(=O)c1ccc(NC(=O)N2CC(C)Sc3ccccc32)cc1 (stereo not given),-19%,18µM*,7.3µM*,-5%,0%,nt
CCOC(=O)c1ccc(N2CCN(c3ccccc3F)CC2)c(NC(=O)Nc2ccccc2)c1,-2%,16µM*,16µM*,0%,0%,23
CCN(CC(=O)Nc1ccc(NC(C)=O)cc1)C(=O)c1cccnc1Sc1ccc(C)c(C)c1,2%,-29%,?,-2%,?,6
O=C(Nc1cccc2cccnc12)c1cccc([N+](=O)[O-])c1,-26%,12%,7%,7%,-3%,-8
O=C(Nc1ccc(Cl)cc1)c1ccc2oc(=O)n(Cc3ccccc3)c2c1,10%,?,?,-1%,?,nt
CCOc1cc(/C=C2\CCC/C(=C\c3cc(Cl)c(O)c(OCC)c3)C2=O)cc(Cl)c1O,7.9µM*,?,6.5µM*,2%,5µM*,-100*
